# About 950 (1.4%) of roughly 69,000 compounds showed an effect of 50% or more. Many of the other results were omitted from the sample, so strong results are more common in it than they were.
# Test system: Mycobacterium tuberculosis
# Assay: Cornell M. t heat shock assay; note: in the data most compounds retested in dose-response had high values
# Type: functional, organism-based
# Set-up: dose or concentration left out as unconfirmed
row,Compound,Percent Effect
1,Cl.Cn1cc(C(=O)NCc2cncc3c2CCN(S(C)(=O)=O)C3)cn1,36.5%
2,O=C(CC1CC1)N1CCC2(COCc3cnc(N4CCOCC4)nc32)C1 (configuration not stated),6.453%
3,Cc1ccc(N2CCO[C@H]3CN(CC4CC4)C[C@H]32)nn1.O=C(O)C(F)(F)F.O=C(O)C(F)(F)F,-7.487%
4,COc1cccc(CN2CC(O)CN(C(=O)C(C)(C)C)CC2=O)c1OC (configuration not stated),90.93%
5,Cl.Clc1ccccc1CN1CCc2nc(C3CCCCN3)ncc2C1 (configuration not stated),12.35%
6,CC(=O)c1ccc(NC(=O)NC(C(=O)N(C)C)C(C)C)cc1 (configuration not stated),30.77%
7,Cc1cc(NCCSc2nccn2C)n2ncnc2n1,-35.12%
8,CC(NC(=O)OC(C)(C)C)c1nnc(S(=O)(=O)Cc2ccccc2Cl)o1 (configuration not stated),10.13%
9,Fc1cccc(N2C[C@H]3CCN(c4cccnc4)C[C@H]3C2)c1.O=C(O)C(F)(F)F,98.87%
10,CCC1(CC)Cc2ccccc2-c2nc(CN(C)C)nc(O)c21,51.81%
11,Cn1ncc2c1NC(=O)CC2c1cc(Cl)ccc1F (configuration not stated),-20.48%
12,CO[C@H]1C[C@@H]2CN(C(=O)c3n[nH]c4c3CCCC4)C[C@@H]2C1,-12.29%
13,COc1cc(C2CC(=O)c3c(O)cc(O)cc3O2)ccc1O (configuration not stated),5.655%
14,Cl.O=C(C1CCC1)N1C[C@@H](c2ccsc2)[C@@H]2CN(C3CCCCC3)CC[C@@H]21,-50.24%
15,CN(C)C(C(=O)N1CCC(N2CCSCC2)CC1)c1ccccc1F (configuration not stated),64.18%
16,O=C(c1cccs1)N1CC[C@H]2C[C@@H](c3nnc(C4CC4)o3)O[C@@H]2C1,56.75%
17,Cc1ccnc(N2CCCC(c3noc(C(C)C)n3)C2)n1 (configuration not stated),12.21%
18,Cc1nc2c(c(C)c1CC(=O)NCc1cccs1)c(=O)[nH]n2C,11.25%
19,CCC1CN(C(=O)c2cccc(O)c2)CCC(=O)N1Cc1ccccc1 (configuration not stated),3.275%

row,Compound,Percent Effect
1,CC(C)NC(=O)N1CCc2ncnc(-c3ccncc3)c2CC1.O=C(O)C(F)(F)F,36.54%
2,COc1ccccc1[C@@H]1CN(Cc2ccncc2)C[C@H]1C(=O)O,45.83%
3,CCOCc1cnc2n1CCN(C(=O)c1ccoc1C)C2C (configuration not stated),26.88%
4,CCc1cnc(N2Cc3cnc(C(C)(C)C)nc3C2)nc1,15.36%
5,COc1ccc(-c2nnc(CNCCn3cccn3)o2)cc1,-11.96%
6,O=C(NCC1CC1)Nc1cnc2cc(Cl)ccc2c1O,-11.98%
7,Cc1ccc2nc(CN(C)Cc3n[nH]c4c3CCCCC4)[nH]c2c1C,106.9%
8,COc1ccc(CN2CCC3(CC2)NC(=O)CC3c2cnn(C)c2)cc1.O=C(O)C(F)(F)F (configuration not stated),-26.9%
9,CCCN1CCN(Cc2cc(Cl)cc(Cl)c2)[C@H]2CS(=O)(=O)C[C@H]21,31.79%
10,FC1(F)CCN(Cc2cccnc2)CC12CCN(c1ccccn1)C2.O=C(O)C(F)(F)F.O=C(O)C(F)(F)F.O=C(O)C(F)(F)F (configuration not stated),8.031%
11,NC(=O)N1CC[C@H]2CO[C@H](CNC(=O)c3ccnnc3)[C@H]2C1,-0.7451%
12,CNCCCNc1nc(C2CCCC2)nc2c1cnn2C,-14.72%
13,CN(C)Cc1cc(C2CCN(C(=O)C3CC34CCC4)CC2)nn1C.Cl (configuration not stated),-10.56%
14,COc1ccc(CN2CCc3nc(C4CCCCN4C)ncc3C2)cc1 (configuration not stated),25.26%
15,CCS(=O)(=O)N1CCOC2(CCCN(Cc3ccccn3)C2)C1.O=C(O)C(F)(F)F (configuration not stated),2.925%
16,Cc1ccc2c(c1)C(NCc1ncnn1C)CC2 (configuration not stated),-20.52%
17,Cc1nc2cc(-c3nccn3C)nn2c(N2CCC(O)CC2)c1C.Cl,0.7953%
18,CCC1=N[C@@]2(CC[C@@H]3CN(CC4CC4)C[C@@H]32)C(=O)N1C.O=C(O)C(F)(F)F,5.845%
19,CC(C)CN1CCN(C(=O)CCn2cccn2)CC1,37.09%

row,Compound,Percent Effect
1,CCN(CC)C(=O)c1nnsc1-c1ccc(Cl)cc1,-12.37%
2,Cc1noc(C)c1CN1C(=O)[C@H]2CC[C@@H]1CN(C(=O)c1cscn1)C2,9.12%
3,O=C(C[C@@H]1COC[C@H]2CN(C(=O)c3cccnc3)C[C@@H]12)N1CCOCC1.O=C(O)C(F)(F)F,-5.703%
4,COc1ccccc1OCCC(=O)N1CCCCC1c1nccs1 (configuration not stated),-0.6566%
5,CN(C)C(=O)CN1CCc2ncnc(N(C)C)c2CC1.O=C(O)C(F)(F)F,23.34%
6,Cc1cc(NCc2cccnc2)n2nc(C)cc2n1,1.456%
7,CC(C)(C)c1ncc(CNc2ccccc2Cn2cncn2)s1,-19.95%
8,Cc1ccc(C(C)NC(=O)Cc2c(C)nc3cc(=O)[nH]n3c2C)s1 (configuration not stated),66.66%
9,O=C(O)C(F)(F)F.O=C(O)C(F)(F)F.c1cncc(-c2ccc3c(c2)CCC32CCN(Cc3nccs3)CC2)c1,74.6%
10,COc1cc(CNC(C)Cn2cccn2)cc(OC)c1 (configuration not stated),-10.57%
11,O=C(NCCc1cccs1)[C@H]1CO[C@H]2CCNC[C@H]2C1.O=C(O)C(F)(F)F,0.5431%
12,Cc1nc(Cn2c3c(ccc2=O)CC(NC(C)C)CC3)cs1.O=C(O)C(F)(F)F.O=C(O)C(F)(F)F (configuration not stated),34.33%
13,C=C/C=c1\c(=C/C)oc2c(NCc3ccccc3)nc(C)nc12,104.3%
14,CN(C)CCN(C)C(=O)Cn1cccc2cc(-c3ccc(F)cc3)nc1-2,93.82%
15,O=C(O)C(F)(F)F.O=C1COC2(CCN(C(=O)c3ccoc3)CC2)CN1Cc1ccccn1,-25.96%
16,Cc1cccc(C(=O)N2CCC[C@]3(C[C@@H](OCC4CC4)CO3)C2)n1.O=C(O)C(F)(F)F,5.615%
17,Cc1ccc(C(=O)N2CCC3(CCN(C(=O)c4cccnc4)C3)CC2)o1.O=C(O)C(F)(F)F,1.785%
18,COc1ccc(CN(C(=O)C2CCCO2)c2ccncc2)cc1 (configuration not stated),-11.42%
19,CCc1[nH]c2c(CNc3nccc(N)n3)cc(F)cc2c1C,15.63%
